Molecules are shown by their SMILES. About 3,300 (1.1%) of roughly 290,000 compounds were called active. No stated cut-off is given here; in the data, active means binding response below about 67% or above about 130%; inconclusive means no clear call, values can overlap the other calls; inactive means in between. The list comes from a sample in which actives are over-represented; it also holds similar structures and randomly drawn compounds.

This experiment addresses Mitogen-activated protein kinase kinase kinase 2 (Homo sapiens) (UniProt Q9Y2U5). Nature of the experiment: modulators of MEK5 binding to wildtype MEKK2, primary screen, biochemical, multiplex bead flow cytometry, Alexa488-MEK5 (AID 1531). The following applies: Alexa488-MEK5 binding to MEKK2 WT, at 10 µM, actives lie on both sides.
With `CCOC(=O)C1CCN(c2ccc(C(=O)O)cc2[N+](=O)[O-])CC1`, the binding response (% of control) is 101% (inactive). For `COc1cccc2sc(N(CCCN(C)C)C(=O)CCS(=O)(=O)c3ccccc3)nc12` the value was 105% (inactive); for `COc1ccccc1CC(=O)NCCc1c[nH]c2ccccc12`, 101% (inactive); for `COC(=O)c1ccc2c(C(C)(C)O)c(C(C)(C)O)[nH]c2c1`, 88% (inactive). As to `Cc1ccc(-c2ccc(=O)n(CC(=O)NCCCN3CCCCC3)n2)cc1`, the binding response (% of control) was 109% (inactive).

With `O=C(NC1CCN(Cc2ccccc2)CC1)c1ccc(Oc2cc(Cl)cc(Cl)c2)o1`, the binding response (% of control) was 142% (active). `COc1ccc(/C=N/N=C2/C(=O)Nc3ccccc32)cc1O`: the binding response (% of control) is 98% (inactive). For `Cc1cc(-c2csc(N)n2)c(C)n1Cc1ccccc1` the value was 89% (inactive); for `O=C(Nc1ccc2c(c1)OCO2)c1sc2cc(Cl)ccc2c1Cl`, 19% (active); for `O=C(Nc1nnc(C2CC2)s1)c1cc(Cl)sc1Cl`, 102% (inactive). Then `O=C(OCC(=O)N1CCN(C(=O)c2ccco2)CC1)c1cccc(O)c1`, with 106% (inactive); and `Cc1nc2sccn2c(=O)c1S(=O)(=O)NCCc1ccccc1`, with 99% (inactive); and `Cc1ccc(CNS(=O)(=O)c2ccc3c(c2)N(C)CCO3)cc1`, with 94% (inactive).

`Cc1ccc(S(=O)(=O)N(C)C)cc1NC(=O)/C=C/c1cccs1`: the binding response (% of control) is 107% (inactive).

Regarding `Cc1cn(COC/C=C/c2ccccc2)c(=O)[nH]c1=O`, the binding response (% of control) was -7% [inhibitor] (active). With `Cc1nc(-c2ccc(Cl)cc2)sc1C1(C)CC(c2ccc(Br)cc2)=NO1` (configuration not stated), the binding response (% of control) was 95% (inactive). Then `CCCCN1C(N)=NC[C@@H]1CC1CCCCC1`, with 119% (inactive). Consider `C/C=C/C(=O)OCc1csc(CC(=O)Nc2ccccc2C)n1`, for which the binding response (% of control) was 94% (inactive).

On to `COc1cc(NC(=O)c2cccnc2SC)cc(OC)c1`, for which the binding response (% of control) is 101% (inactive). Consider `Cc1c(NC(=O)CSc2cccc3cccnc23)c(=O)n(-c2ccccc2)n1C`, for which the binding response (% of control) is 99% (inactive). For `Cc1c(NC(=O)CSc2nnnn2-c2ccc(C(=O)O)cc2)c(=O)n(-c2ccccc2)n1C` the value was -12% (active); for `CN(C)CCCN(C(=O)c1ccc(S(=O)(=O)N2CCCc3ccccc32)cc1)c1nc2ccc(F)cc2s1`, 232% (active); for `COCC1CCN(C(=O)CCc2nnc(C3(c4ccc(Cl)cc4)CCC3)o2)C1` (configuration not stated), 103% (inactive).

On to `Cn1ccc(=Nc2ccc(NC(=O)c3ccc(N=c4ccn(C)c5ccc([N+](=O)[O-])cc45)cc3)cc2)cc1`, for which the binding response (% of control) was 146% (active). Consider `COc1ccc(C2CC(c3cccs3)=NN2C(=O)CCC(=O)O)cc1OC` (configuration not stated), for which the binding response (% of control) is 108% (inactive). Then `Cc1ccc(N(CC(=O)NC2CCCCC2)C(=O)CCCC(=O)Nc2ccccn2)c(C)c1`, with 105% (inactive); and `CCc1cccc(C)c1NS(=O)(=O)c1cc(Br)cnc1N`, with 92% (inactive). For `CCn1ccnc1CN(C)C(=O)c1ccc2nc(Cc3ccc(OC)cc3)oc2c1` the value was 103% (inactive); for `CC(=O)N(CCCN(C)C)c1nc2ccc(C)cc2s1`, 104% (inactive); for `CC1CCCN(c2ccc(C(=O)NCCc3ccccc3)cn2)C1` (configuration not stated), 97% (inactive).

Turning to `O=S(=O)(c1ccccc1)c1nc(Cc2ccccc2)oc1N1CCOCC1`, the binding response (% of control) was 102% (inactive).

Regarding `CCOc1ccc(S(=O)(=O)N(CC(=O)O)c2ccccc2)cc1`, the binding response (% of control) is 6% [inhibitor] (active). Then `N#C[C@]1(S(=O)(=O)c2ccccc2)C[C@@H]2ON=C(c3cccc(Br)c3)[C@@H]2C1`, with 91% (inactive); and `COc1ccc(C=Nc2cccc3ncccc23)cc1`, with 81% (inactive); and `COc1ccc(N2CCN(C(=S)Nc3ccc(S(N)(=O)=O)cc3)CC2)cc1`, with -9% (active). For `CC(Sc1nc2cc(Cl)ccc2s1)C(=O)Nc1ccc2c(c1)OCO2` (configuration not stated) the value was 78% (inactive); for `Cc1ccc2c(c1)N(CC(=O)N1CCC(C)CC1)C(=O)c1cccnc1O2`, 103% (inactive); for `CCCCn1c(SCC(=O)NCCc2ccc(OC)c(OC)c2)nc2c1c(=O)n(C)c(=O)n2C`, -4% [inhibitor] (active).

As to `CN1CCN(c2ccc(NC(=O)c3ccccc3)cc2)CC1`, the binding response (% of control) was 111% (inactive). `O=C(Nc1ccccc1-c1ccccc1)c1ccccc1[N+](=O)[O-]`: the binding response (% of control) is 106% (inactive). Then `Cc1ccc2nc(N(CCN(C)C)C(=O)C3=COCCO3)sc2c1`, with 113% (inactive); and `CCn1c(SCC(=O)Nc2ccc3c(c2)OCCO3)nnc1-c1ccncc1`, with 106% (inactive). For `Cc1noc(C)c1S(=O)(=O)N(C)Cc1ccccc1` the value was 5% [inhibitor] (active). Then `CCOC(=O)C1(Cc2ccccc2C(F)(F)F)CCN(C(=O)c2cc(C)n(C)n2)CC1`, with 91% (inactive); and `Cc1cccc(NC(=S)NCCc2ccc(Cl)cc2)c1C`, with 106% (inactive); and `CCC(C(=O)NCc1cccnc1)n1nc(C)c2sc3ccccc3c2c1=O` (configuration not stated), with 103% (inactive).

With `CCOC(=O)c1ccc(Nc2cc3ccccc3c(=O)[nH]2)cc1`, the binding response (% of control) is 99% (inactive).

As for `Cn1c(C(=O)N2CCCC(C(=O)NCc3ccccc3)C2)cc2sccc21` (configuration not stated), the binding response (% of control) was 102% (inactive). For `COc1cccc(C2CC(c3ccccc3)=NN2S(=O)(=O)c2ccccc2)c1OC` (configuration not stated) the value was 20% [inhibitor] (active). Regarding `CN(C)CCN(C(=O)C1=COCCO1)c1nc2ccc(Cl)cc2s1`, the binding response (% of control) is 111% (inactive).

`COc1ccccc1C(C)NC(=O)Cc1ccsc1` (configuration not stated): the binding response (% of control) was 104% (inactive). Then `CCOC(=O)Cc1csc(NC(=O)CSc2ccc(Br)cc2)n1`, with 109% (inactive); and `Cc1ccc(-c2nc(CSCC(=O)NC3CCN(Cc4ccccc4)CC3)c(C)o2)cc1`, with 107% (inactive). For `CN(CC1CCCO1)S(=O)(=O)c1ccc(C(=O)Nc2ccc(F)cc2)cc1` (configuration not stated) the value was 98% (inactive); for `CC1=C(N2CCN(c3ncccn3)CC2)CCC1=O`, 111% (inactive); for `CC(=O)[C@@]12O[C@@H]1C[C@H]1[C@@H]3CC[C@H]4C[C@@H](O)CC[C@]4(C)[C@H]3CC[C@@]12C`, 107% (inactive). Turning to `N#CCSc1nc(-c2ccccc2)nc2ccc(F)cc12`, the binding response (% of control) is 100% (inactive).

In the case of `CN(C)c1ccc(/C=C2\NC(=S)N(Cc3ccccc3)C2=O)cc1`, the binding response (% of control) is 72% [inhibitor] (active).

Consider `CCOC(=O)c1c(NC(=O)c2ccc(S(=O)(=O)N(C)CC3CCCO3)cc2)sc2c1CC(C)(C)NC2(C)C` (configuration not stated), for which the binding response (% of control) was 134% (active). Then `COc1ccc2nc(C)cc(Nc3cccc(C(=O)O)c3)c2c1`, with 110% (inactive); and `CC1CCCC(C)N1C(=O)CSc1nnnn1C1CCCC1` (configuration not stated), with 100% (inactive); and `CC(C)Oc1ccc(CN2CCC(n3nccc3NC(=O)c3cccnc3)CC2)cc1`, with 142% (active).

With `CC(C)(C)Oc1ccccc1Nc1nc(NCCO)nc(N2CCCC2)n1`, the binding response (% of control) was 103% (inactive). Regarding `Cc1[nH]c(=O)c(C(=O)/C=C/c2ccccc2)c2c1CCCC2`, the binding response (% of control) is 101% (inactive). For `COc1ccc(C=C(C#N)C#N)c(CSc2ccccn2)c1` the value was 103% (inactive); for `COC(=O)c1cc(NC(=O)c2ccco2)ccc1N1CCOCC1`, 99% (inactive). With `Cc1ccc(CN(C)CC(=O)Nc2cccc([N+](=O)[O-])c2)o1`, the binding response (% of control) is 83% (inactive). Then `CCN(CC)S(=O)(=O)c1ccc(N2CCOCC2)c(NC(=O)C2CSC3(C)CCC(=O)N23)c1` (configuration not stated), with 100% (inactive). For `C#CCOCCOCCOCCNc1nc(N2CCN(C(=O)[C@H](CCC(=O)O)n3cc(C(N)CO)nn3)CC2)nc(N2CCN(C(=O)[C@H](CCCCN)n3cc(C(N)CC(C)C)nn3)CC2)n1` (some centres not stated) the value was 69% (inactive); for `CN(C)S(=O)(=O)c1ccc2oc(SCC(=O)Nc3ccccc3F)nc2c1`, 99% (inactive); for `COc1cccc(Nc2ncccc2C(=O)O)c1`, 4% [inhibitor] (active). For `CCS(=O)(=O)C1=NSC2=NC(=O)/C(=C\c3cc(C)n(-c4cccc(OC)c4)c3C)C(=N)N21` the value was 98% (inactive); for `COc1ccc(CCNS(=O)(=O)c2cc3c(cc2C)NC(=O)CO3)cc1OC`, 98% (inactive).

On to `O=C1c2ccccc2S(=O)(=O)c2cc(N3CCN(c4ccccn4)CC3)ccc21`, for which the binding response (% of control) was 97% (inactive). For `CCC(C)NC(=O)C1c2ccccc2Oc2ccccc21` (configuration not stated) the value was 72% (inactive); for `CC(=O)Nc1ccc(Nc2ncnc3c2nnn3Cc2ccccc2Cl)cc1`, 107% (inactive); for `O=C(Nc1ccc2ccccc2c1)Nc1ccc2snnc2c1`, 158% (active). Then `Cc1cccc(OCC(=O)NCC(=O)N/N=C/c2ccc(N(C)C)cc2)c1`, with 106% (inactive); and `COc1ccc(CCn2c(NCCCN3CCOCC3)nc3c2c(=O)[nH]c(=O)n3C)cc1`, with 103% (inactive). For `CCCCCCCCCCOC(=O)Cn1c(COc2ccc(C)cc2)[n+](C)c2ccccc21` the value was 319% (active); for `Cc1[nH]c2ccccc2c1/C=N\NC(=O)Cn1nnc(-c2ccccc2)n1`, 107% (inactive); for `S=C(NCCCc1ccccc1)Nc1ccc(Br)cc1`, 100% (inactive). On to `CCC1CCCCN1CCCNC(=O)Cn1nc(-c2ccccc2)ccc1=O` (configuration not stated), for which the binding response (% of control) is 108% (inactive).

For the compound `CCCNC(=O)c1ccc(Cl)c(Cl)c1`, the binding response (% of control) was 101% (inactive).

Take `COc1ccc(NC(=O)CS(=O)(=O)c2ccccc2)cc1`: the binding response (% of control) was 109% (inactive). For `C#CC(C)(C)NC(=O)CSc1nc2c(c(=O)n(C)c(=O)n2C)n1CCCC` the value was 106% (inactive).

For `O=C(c1ccccc1)c1ccc(C(=O)N2CCN(c3ccccc3)CC2)cc1`, the binding response (% of control) was 102% (inactive).

`Cc1ccc(-c2nc3ccccc3[nH]2)cc1NC(=O)c1sc2ccccc2c1Cl`: the binding response (% of control) was 98% (inactive). For `CCN1CCN(CCNC(=O)c2ccc3c(c2)NC(=O)/C(=C\c2ccc(OC)c(OC)c2)S3)CC1` the value was 131% (inactive); for `O=C(C1CCC(=O)N(C2CC2)C1)N1CCN(c2ccc(Cl)cc2)CC1` (configuration not stated), 104% (inactive). For `Cc1c(C(=O)NC2CCCCC2)oc2ccccc12` the value was 108% (inactive); for `CC(=O)NCCc1ccc(S(=O)(=O)Nc2ccc(C)c(S(=O)(=O)N3CCOCC3)c2)cc1`, 103% (inactive).

(Values after PubChem BioAssay AID1531 (NMMLSC, 2009).)
